Bioassay records (PubChem)
Shown is part of a subset that was picked to be rich in hits.
ST2 IL33 inh: inhibitors of human ST2 (IL1RL1) binding to IL-33, primary screen, biochemical, AlphaLISA; Interleukin-1 receptor-like 1 (Homo sapiens), Q01638; AlphaLISA ST2-Fc/biotin-IL-33 interaction, 1 h; inhibition, % for hits at 17 µM; hit rate 2.3% among 78,000; in the data active = inhibition above about 30%
Target sequence (Q01638 whole entry, looked up): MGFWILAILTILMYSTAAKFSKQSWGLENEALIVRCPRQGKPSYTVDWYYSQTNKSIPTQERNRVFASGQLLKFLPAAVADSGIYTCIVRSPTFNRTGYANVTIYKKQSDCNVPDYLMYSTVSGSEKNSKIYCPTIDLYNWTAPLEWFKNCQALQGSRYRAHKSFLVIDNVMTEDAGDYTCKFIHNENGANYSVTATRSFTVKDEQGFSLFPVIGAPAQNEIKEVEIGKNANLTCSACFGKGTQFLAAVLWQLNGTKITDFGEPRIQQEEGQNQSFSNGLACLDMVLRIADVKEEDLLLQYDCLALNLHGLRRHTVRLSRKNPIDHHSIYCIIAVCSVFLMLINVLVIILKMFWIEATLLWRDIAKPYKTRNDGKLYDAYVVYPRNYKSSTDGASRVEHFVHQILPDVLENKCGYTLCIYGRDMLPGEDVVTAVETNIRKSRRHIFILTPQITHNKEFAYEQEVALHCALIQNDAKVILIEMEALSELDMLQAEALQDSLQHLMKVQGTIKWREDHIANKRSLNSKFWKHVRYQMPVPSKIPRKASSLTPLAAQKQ
Active calls of the source: *; i = inactive.

SMILES | ST2 IL33 inh
Cc1sc2ncnc(Sc3nnnn3-c3ccccc3)c2c1C | 44.0%*
CCOC(=O)C1C(=O)C=C(c2ccc(OC)c(OC)c2)CC1c1cccs1 (stereo not drawn) | i
CCc1ccc(CN2C(=O)CCC2(C)C(=O)NC2CCCC2)cc1 (stereo not drawn) | i
O=C1C=CC(=NOS(=O)(=O)c2ccc(Cl)cc2)C=C1 | 48.0%*
Cc1ccc2oc(-c3cc(N)ccc3O)nc2c1 | 45.0%*
O=C(O)C[C@@H]1CCN(C(=O)c2ccccc2)C[C@@H]1CCN1CCN(c2cccc(C(F)(F)F)c2)CC1 | i
CNc1nc2c(C)cccn2c(=O)c1C=Nc1ccccc1 | 33.0%*
O=[N+]([O-])c1cc(C=Nc2c(-c3ccco3)nc3ccccn23)c(Cl)cc1Cl | 44.0%*
CN(C)c1ccc(CN2C[C@H](O)C[C@H]2c2nc(-c3ccccc3)no2)cc1 | i
CC(=O)c1[nH]c(C)c(C(=O)N2CC[C@@H](c3sccc3C)[C@H](O)C2)c1C | i
O=c1[nH]c(SCc2nc3ccc([N+](=O)[O-])cc3[nH]2)nc2ccccc12 | i
CN1C[C@@H](NC(=O)CC(C)(C)CC(=O)O)C[C@H]1c1nc(-c2ccccn2)no1 | i
CCc1ccc(NS(=O)(=O)c2ccc(OC)cc2)cc1 | i
CC1=CC(=O)C=C(C)C1=NOC(=O)c1ccc([N+](=O)[O-])cc1[N+](=O)[O-] | i
COC(=O)c1sc2ccccc2c1NC(=O)c1ccccc1 | i
CCOC(=O)O/N=C(N)/C(N)=N\OC(=O)OCC | i
COc1ccccc1C(=O)Nc1ccnn1C1CCN(Cc2csc(C(C)=O)c2)CC1 | i
NC(=O)C(=O)NC1CCCN(Cc2ccc(F)cc2)C1 (stereo not drawn) | i
CN(CC(=O)Nc1ccc2c(c1)OCCO2)S(=O)(=O)c1ccc2c(c1)CCC(=O)N2 | i
Cc1cc(Br)c(S(=O)(=O)N2CCN(c3ccccc3)CC2)cc1C | i
COc1cccc(OC)c1OC | i
COCCN1CC(C(=O)NC(C)(C)c2ccc(OC)c(OC)c2)CCC1=O (stereo not drawn) | i
COc1ccc(-c2noc(CCC(=O)Nc3cc(C)on3)n2)cc1 | i
COc1ccccc1N=Cc1c(O)ccc2oc3c(c12)CCCC3 | 31.0%*
COc1cc(NC(=O)Nc2nc3c(s2)C[C@]2(C)CC[C@@H]4[C@H](OC(=O)[C@H]4C)[C@H]2[C@@H]3C)cc(OC)c1 | i
SMILES | ST2 IL33 inh
COc1ccc(C(=O)O/N=C(/N)Cc2ccc(Cl)cc2)cc1 | i
CCOC(=O)C(Cc1c[nH]c2ccccc12)NC(=O)COc1ccccc1 (stereo not drawn) | i
COc1ccc(N=Cc2cc(Br)cc(Cl)c2O)cc1 | i
Cc1ccc(CN2CCc3c(c(C(=O)NCc4ccccc4)nn3C)C2)o1 | i
Cc1ccc(C)c(S(=O)(=O)N=C2C=C(Br)C(=O)c3ccccc32)c1 | 34.0%*
Cc1ccc(CNC(=O)C2CCN(S(=O)(=O)c3cccs3)CC2)o1 | i
CC(C)c1cc(CN2CCN(C3CCN(C(C)C)CC3)C(CCO)C2)[nH]n1 (stereo not drawn) | i
CCC(Cn1ccnc1)NC(=O)c1ccc2c(c1)nnn2C (stereo not drawn) | i
CCC(C)N=Cc1c(NCCO)nc2c(C)cccn2c1=O (stereo not drawn) | i
COc1cc(OC)cc(C(=O)Nc2ccc(Nc3nc(C)cc(N(C)C)n3)cc2)c1 | i
CC(C)(C)N1CC(O)CN(C(C)(C)C)CC(O)C1 (stereo not drawn) | i
Cc1nn(C(=O)C2CC2)c(C)c1Sc1ccccc1 | i
CCN(Cc1ccccc1)C(=O)CCN1CCC[C@H]1CO | i
CCOc1ccc(C2CC(c3ccc(Cl)cc3)n3nc(N)nc3N2)cc1 (stereo not drawn) | i
CCCOCC1CCN(c2nc(-c3cccnc3)nc3c2cnn3C)C1 (stereo not drawn) | i
O=S(=O)(c1ccc([C@@H]2Nc3ccc(Br)cc3[C@@H]3C=CC[C@@H]32)cc1)N1CCOCC1 | i
O=C(CC[C@@H]1CNC(=O)[C@@H]2C[C@H](NC(=S)NCCN3CCOCC3)CN12)NCc1ccccc1 | 31.0%*
COc1ccc(CCC(=O)NCc2ccncc2)cc1 | i
COc1cccc(N(C(C)=O)C2=C(NC3CCCCC3)C(=O)c3ccccc3C2=O)c1 | 38.0%*
Cc1ccc(-c2nc(S(=O)(=O)c3ccc(C)cc3)c(N3CCOCC3)o2)cc1 | i
COc1cc(Br)cc(/C=C2/NC(=O)NC2=O)c1O | i
COc1ccc(C(=O)Nc2ccc(S(=O)(=O)N(C)C3CCCCC3)cc2)c(OC)c1OC | i
O=[N+]([O-])c1ccc2nc(/C=C/c3ccco3)[nH]c2c1 | 32.0%*
CCc1nc(Cn2ccnc2-c2ccc3c(c2)CCN3C(C)C)no1 | i
O=C(c1ccc2c(c1)OCCO2)C1CCCCC1 | i
SMILES | ST2 IL33 inh
O=C1Nc2ccccc2/C1=C\c1c(Cl)cccc1Cl | i
COCCCN1C(=O)N(Cc2ccccc2)C(=O)C12CCN(Cc1c(F)cccc1Cl)CC2 | 32.0%*
CCOc1ccccc1Nc1ncc(C(=O)OC)c2ccccc12 | i
Cc1ccc(CN2CCN(C3CCN(c4ccccc4F)CC3)CC2CCO)o1 (stereo not drawn) | i
CCOc1cc(/C=C2\C(=O)NC(=O)N(c3ccccc3)C2=O)ccc1O | i
CCCCOc1ccc(C2C(C#N)=C(N)OC3=C2C(=O)CCC3)cc1OC (stereo not drawn) | i
O=C1N(Cc2cccnc2)C(=O)C2(CCN(Cc3ccccc3Cl)CC2)N1CCc1ccccc1 | i
Cc1ccc2cc(C3(O)CCN(C(=O)c4cncc(Cl)c4)CC3)ccc2n1 | i
CCOc1c(Nc2ccc(F)cc2)c(=O)c1=O | i
CCOC1=NC2Nc3ccc(Cl)cc3N(C)C2C1c1ccc([N+](=O)[O-])cc1 (stereo not drawn) | 36.0%*
CCOc1ccc(S(=O)(=O)N=C2C=C(Nc3ccccc3)C(=O)c3ccccc32)cc1 | 87.0%*
Cc1cccc(CSc2nc3n(n2)C(c2cccs2)C2=C(CCCC2=O)N3)c1 (stereo not drawn) | i
CCOc1ccc(C2CC(=O)N3CN(c4ccc(OC)cc4)CSC3=C2C#N)cc1OC (stereo not drawn) | i
COc1ccc(-c2nc(NC3CCCCC3)c3ccccc3n2)cc1OC | i
O=C1c2ccccc2C(=O)N1CN(C(=O)c1ccccc1)c1ccc(Br)cc1 | i
CC12CC(NC(=O)N1c1ccc(Br)cc1)c1ccccc1O2 (stereo not drawn) | i
Cc1cc([N+](=O)[O-])ccc1NC(=O)COc1ccc(C(C)C)cc1 | i
CCSC1=N/C(=C\c2c(OC)cc(OC)cc2OC)C(=O)S1 | 38.0%*
COc1ccc(OC)c(-c2cc(C(=O)Nc3sc4c(c3C(N)=O)CCC(C)C4)no2)c1 (stereo not drawn) | i
COc1ccc(NC(=O)CN2CCN(Cc3ccc(Cl)cc3)S2(=O)=O)cc1Cl | i
CN1C(=O)N(Cc2ccccc2)C2(CCN(Cc3ccc(N(C)c4ccccc4)cc3)CC2)C1=O | i
C=CCNC(=O)c1cc(-c2ccc(Br)cc2)on1 | i
CCn1cnc2cc(NCc3ccccc3OC)ccc21 | i
NCC(=O)N1CCC(N2CCCC(C(=O)N3CCOCC3)C2)CC1 (stereo not drawn) | i
COc1cc(NC(=O)c2cc(-c3cccs3)nc3ccccc23)cc(OC)c1OC | i
CN1CCN(c2nc(-c3cccs3)cc(C(F)(F)F)n2)CC1 | i
O=C(c1ccco1)N1CCN(C(=O)c2cccn3c(=O)c4c5c(sc4nc23)CCCC5)CC1 | i
Cc1ccc(N2CN=c3s/c(=C\c4ccco4)c(=O)n3C2)cc1 | 34.0%*
O=C(c1ccsc1)N1CC[C@@H](c2ccc3c(c2)OCO3)[C@H](O)C1 | i
